In PubChem BioAssay (NCATS):
Results filed as inconclusive are left out. A call without a number means that no potency is given here. The source made the active and inactive calls. The call rests on the fitted dose curve; in most records, active means well fitted inhibition curve with a large enough effect; inconclusive means small, poorly fitted or top-dose-only effect; inactive means no such curve, though single readings can be large or run the other way. Where a SMILES comes first, the peptide text is derived from it. [ ]: non-standard residue; d: D form. ξ: configuration not given here. ξLac(3-iPr) = CC(C)CC(O)C(=O)O; NMeV = CN[CH](C(=O)O)C(C)C; βAla = NCCC(=O)O

The molecules below were run on Zika virus NS2B-NS3 protease (unlinked complex) (assay: Primary screen GU Rhodamine qHTS for Zika virus inhibitors: Unlinked NS2B-NS3 protease assay (AID 1347159; further: nearly all actives have a fitted effect of over 60% in size)). Settings: Recombinant ZIKV NS2B-NS3 protease, Rhodamine110 substrate fluorescence; series mostly up to 107 µM.
Source text: Avindra Nath, Ph.D., National Institute of Neurological Disorders and Stroke (NINDS), Bethesda, MD
Radhakrishnan Padmanabhan, Ph.D., Georgetown University (GU), Washington D.C.
Zika Virus causes congenital defects, including microcephaly and is associated with Guillain-Barre syndrome, eningoencephalitis and myelitis in infected adult. […] Using a target-based approach, we hope to establish a screening paradigm to uncover novel, cell-active NS2B-NS3 protease (Zika Virus) specific inhibitors from NCATS' collection of small molecules using qHTS.
Four assay panel was created to identify potential Zika Virus inhibitors. Namely, (1) GU unlinked NS2B-NS3 AMC tagged protease qHTS, (2) GU unlinked NS2B-NS3 Rhodamine tagged protease qHTS, (3) NINDS linked NS2B-NS3 AMC tagged protease qHTS, (4) NINDS linked NS2B-NS3 Rhodamine tagged protease qHTS. Active compounds were re-acquired and re-screened to confirm inhibition. Inhibitors were further screened against various confirmatory and counterscreens in dose response format.
Early Translation Branch (ETB)
National Center for Advancing Translational Sciences (NCATS), Rockville, MD
National Institute of Health (NIH), Bethesda, Maryland
Padmanabhan lab provided the NS2B hydrophilic domain and NS3 protease domain in a noncovalent complex used for the unlinked assay. Control compound aprotinin is obtained from Thermo Scientific (#78432; Waltham, Massachusetts). Rhodamine110 substrate ([N-Cbz]-Nle-Lys-Arg-Arg-Rhod110-Arg-Arg-Lys-Nle-[N-Cbz]) was purchased from either Genscript or Bachem.
1536-well Protease (Rhodamine110 Substrate) Assay:
Briefly, 3 microL of enzyme (25 nM final concentration), in assay buffer (10 mM Tris-HCl pH 8.0 with 0.01% Tween 20) were dispensed into a 1,536-well solid-bottom black plate (Greiner Bio One, Monroe, NC). Twenty-three nL of compounds (final concentration range 7.28 nM to 114 microM) or control Aprotinin (final concentration range 3.47 nM to 114 microM) were transferred via Wako Pin-tool (Wako Automation, Richmond, VA). Samples were incubated (room temperature, protected from light) for 15 minutes followed by a 1 microL Rhodamine110 substrate addition (1.5 microM final concentration). Plates were then immediately read on a ViewLux High-throughput CCD imager (PerkinElmer, Waltham, MA) equipped with FITC fluorescence optics (480(20) nm excitation, 540(25) nm emission), then incubated (room temperature, protected from light) for 15 minutes (~15% conversion). The change in fluorescence intensity over the 15-minute reaction period was normalized against no-inhibitor and no-enzyme controls and the resulting percent inhibition data were fitted to a 4-parameter Hill equation. Aprotinin was used as intraplate control.
Potency means the concentration at half of the fitted maximal effect.

Structure (SMILES) | Potency | activity change, negative = inhibition
C=C1CN(Cc2ccc(C(=O)Nc3ccccc3N)cc2)C(=O)c2ccccc21 | inactive | 
CC(=O)OC1C[C@@]2(C)[C@@H](CC[C@@H](C)[C@]23Cc2c(O)cc4c(c2O3)CNC4=O)C(C)(C)[C@@H]1O (stereo not given in full) | inactive | 
COc1ccc(CNC(=O)c2sc3nc(C)cc(C)c3c2N)cc1 | inactive | 
C[C@@H]1O[C@@H](O[C@@H]2[C@@H](O)[C@H](O[C@H]3[C@H](O[C@H]4CC[C@@]5(C)C(CC[C@]6(C)C5CC=C5[C@@H]7CC(C)(C)CC[C@]7(C(=O)O[C@@H]7O[C@H](CO)[C@@H](O)[C@H](O)[C@H]7O[C@@H]7O[C@@H](C)[C@H](O[C@@H]8O[C@@H](C)[C@H](O)[C@@H](O)[C@H]8O)[C@@H](O)[C@H]7O)CC[C@]56C)[C@@]4(C)CO)O[C@H](C(=O)O)[C@@H](O)[C@@H]3O)O[C@H](CO)[C@H]2O)[C@H](O)[C@H](O)[C@H]1O (stereo not given in full) |  | 22.9% [at 19.1 µM] (inactive)
CC(C)(O)/C=C/C1=CC(=O)[C@@](C)(O)C[C@H]1O | inactive | 
CC(=O)O[C@@H]1[C@@H](O)[C@H](C)O[C@@H](O[C@H]2[C@@H]3C=CO[C@@H](O[C@@H]4O[C@H](CO)[C@@H](O)[C@H](O)[C@H]4O)[C@@H]3[C@@]3(CO)O[C@@H]23)[C@@H]1OC(=O)/C=C/c1ccccc1 | inactive | 
Nc1nc2c(c(N3CCNCC3)n1)CCC1=C2[C@@H]2CCCC[C@@H]2O1 | inactive | 
Cn1c2ccc(F)cc2c2c(C(=O)N3CCCC3)cn(-c3ccccc3)c(=O)c21 | inactive | 
COc1ncc2cc(C(=O)Nc3cc(C(=O)NCc4cccc(Cl)c4)ccc3Cl)c(=O)[nH]c2n1 | inactive | 
COc1cc(Nc2nc3c(s2)CCCC3c2ccc(F)cc2)ccc1-n1cnc(C)c1 (stereo not given) | inactive | 
CC(C)(C)NS(=O)(=O)c1cncc(-c2cc(F)c3nc(N)nn3c2)c1 | inactive | 
CC(/C=C/C1=CC2=CC(=O)C(C)(O)C(O)C2=CO1)=C\C(C)CCO (stereo not given) | inactive | 
CC(C)CC(=O)O[C@@H]1OC=C(CO[C@@H]2O[C@H](CO)[C@@H](O)[C@H](O)[C@H]2O)[C@H]2[C@@H]3O[C@H]3[C@@](O)(CO)[C@@H]12 | inactive | 
CC(C)(C)Nc1nc(Nc2ccc(C(N)=O)cc2)cc(N)c1C#N | inactive | 
O=C(c1cc2c(cc1F)OC(c1ccc(F)cc1)(c1ccc(Cl)cc1Cl)O2)N1CCOCC1 (stereo not given) | inactive | 
O=C(NCc1ccc(F)cc1)C(=O)c1c[nH]c2ccccc12 | inactive | 
CC(C)O[C@@H]1O[C@H](CO)[C@@H](O)[C@H](O)[C@H]1O | inactive | 
O=C(CO)[C@@H](O)[C@H](O[C@@H]1O[C@H](CO)[C@H](O)[C@H](O)[C@H]1O)[C@H](O)CO | inactive | 
COCC1OC(OC(C)(C)C2CCC3(C)C=C(C4CCC5C4(C)CC(O)C4OC(C(C)(C)OC6OC(CO)C(O)C(O)C6NC(C)=O)CCC45C)CCC3O2)C(NC(C)=O)C(O)C1O (stereo not given) | inactive | 
COC(=O)CC(O)CC(O)/C=C/c1c(C)ccc2c1C(O)CC(C)C2 (stereo not given) | inactive | 

Structure (SMILES) | Potency | activity change, negative = inhibition
COc1c(/C=C/C(C)(C)O)ccc2c1C(=O)OCc1cc(C)cc(O)c1O2 | inactive | 
COc1c(Nc2ncc(Cl)c(N[C@H]3[C@@H](C(N)=O)[C@@H]4C=C[C@H]3C4)n2)ccc2c1CC[C@@H](N1CCOCC1)CC2 | inactive | 
Cc1cc(O)c(-c2ccc([C@@H](C)CN(C)C)cc2)c2c1[nH]c(=O)c1sccc12 | inactive | 
CC(C)C(C#N)O[C@@H]1O[C@H](CO[C@@H]2O[C@@H](C)[C@H](O)[C@@H](O)[C@H]2O)[C@@H](O)[C@H](O)[C@H]1O (stereo not given in full) | inactive | 
COc1c2c(c(C)c3c1C(=O)OC3)OC1(C)CC(O)C34OC(OC)(OC3(C)C)C(O)CC4(C)C1C2 (stereo not given) | inactive | 
C=C1C[C@]23C[C@H]1[C@@H](O)C[C@H]2[C@@]12C=C[C@H](O)[C@@](C)(C(=O)O1)[C@H]2[C@@H]3C(=O)O | inactive | 
CC1=CC(=O)CC2C1(O)CCC(C)C21CC(c2ccoc2)OC1=O (stereo not given) | inactive | 
CCOCCn1nc(CC)c2nc(N3CCC(C(=O)O)CC3)nc(Nc3cc(C)ccn3)c21 | inactive | 
Cc1c(CN2CCN(C(=O)C(C)O)CC2)sc2c(N3CCOCC3)nc(-c3cnc(N)nc3)nc12 (stereo not given) | inactive | 
CC(=O)O[C@@H]1[C@@H](OC(=O)/C=C/c2ccccc2)[C@@H](OC(C)=O)[C@H](O[C@H]2[C@@H]3C=CO[C@@H](O[C@@H]4O[C@H](CO)[C@@H](O)[C@H](O)[C@H]4O)[C@@H]3[C@@]3(CO)O[C@@H]23)O[C@H]1C | inactive | 
CC(C)CC1OC(=O)C2CCCN2C(=O)CCNC(=O)C(Cc2ccccc2)NC(=O)C(C(C)C)N(C)C(=O)C(C(C)C)N(C)C1=O (stereo not given) (cyclo([ξLac(3-iPr)][NMeV][NMeV]F[βAla]P); configuration not given here) | inactive | 
OC[C@H]1O[C@@H](Oc2cc(O)c3c(c2)O[C@@H](c2ccc(O)cc2)[C@H](O)C3)[C@H](O)[C@@H](O)[C@@H]1O | inactive | 
C=C1CCCC2(C)CC3(OC)OC(=O)C(C)=C3CC12 (stereo not given) | inactive | 
CC1CC(C(O)C(C)(C)O)OC2CC3(C)C4(C)CCC5C(C)(C)C(=O)CCC5(C)C4CCC3(O)C12O (stereo not given) | inactive | 
CC(C)CC1NC(=O)C(C)NC(=O)C(CC(C)C)OC(=O)CCCNC1=O (stereo not given) | inactive | 
CS(=O)(=O)c1ccc([C@H](CC2CCCC2)C(=O)Nc2nccs2)cc1 | inactive | 
C=C1C(=O)OC2C1CCC(=C)C1CC(OC(C)=O)C(=C)C12 (stereo not given) | 31.6 µM (active) | 
C[C@H]1CC[C@@]2(OC1)O[C@H]1CC3C4CC[C@H]5C[C@@H](O)[C@H](O)C[C@]5(C)C4=CC(=O)[C@]3(C)[C@H]1[C@@H]2C (stereo not given in full) | inactive | 
CC(C)[C@H]1CC[C@@]2(O)COC(=O)[C@H]2[C@@H]1/C=C(\CO)C(=O)O | inactive | 
COC(=O)C1=CO[C@@H](O[C@@H]2O[C@H](CO)[C@@H](O)[C@H](O)[C@H]2O)[C@@H]2[C@@](C)(O)[C@@H](OC(=O)/C=C/c3ccc(O)cc3)C[C@]12O | inactive | 
